Whole data set: some 1,100 compounds, median “Renilla luciferase signal (cell health) relative to plate median” near 0.97, cut for the highest 2% near 1.6. The sample holds the highest values, similar compounds and a random draw of the others, so the mix is not that of the screen.
System: HEK293T (UBE3A T485A transfected, BAR Wnt reporter)
Test: Renilla luciferase signal (cell health) relative to plate median (fold (linear ratio)); higher = higher Renilla signal
Conditions: 24 h
How it was run: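 HEK293T cells were seeded at 4500 cells/well in white 384-well plates and grown in DMEM with 10% FBS at 37°C and 5% CO2. The cells were transfected using Fugene 6 with a BAR firefly luciferase Wnt reporter, TK-Renilla and an expression plasmid, and four hours later robots added the chemicals at 0.01–100 uM for 24 h before a Dual-Glo luciferase readout. Wnt activity was taken as the firefly/Renilla ratio and cell health as raw Renilla, each median-centred per plate. Values are averages of four biological replicates.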

Structure (SMILES) | Renilla luciferase signal (concentration: 0.01 uM) | Renilla luciferase signal (concentration: 0.1 uM) | Renilla luciferase signal (concentration: 1 uM) | Renilla luciferase signal (concentration: 10 uM) | Renilla luciferase signal (concentration: 100 uM)
CC(C)(C)CC(C)(C)c1ccc(O)c(-n2nc3ccccc3n2)c1 [Octrizole] |  | 1.08 | 1.17 | 1.27 | 1.31
OC12N=C(c3ccccc3)SC1Cc1cc(Cl)ccc12 (stereo not given) |  | 1.14 | 1.13 | 1.03 | 0.714
COC(=O)CSc1cc(/N=c2\sc(=O)n3n2CCCC3)c(F)cc1Cl [Fluthiacet-methyl] | 1.03 | 0.995 | 1.1 | 1 | 1.21
Nc1ccc2c(c1)C(=O)c1ccccc1C2=O [2-Aminoanthraquinone] |  | 1.16 | 0.898 | 0.829 | 0.621
O=C(O)CC(O)C(=O)O (stereo not given) [Malic acid] |  | 1.33 | 1.26 | 1.32 | 1.29
C#C[C@]1(O)CC[C@H]2[C@@H]3CCC4=CC(=O)CC[C@@H]4[C@H]3CC[C@@]21C [Norethindrone] |  | 0.942 | 0.982 | 0.94 | 0.294
CCCCN1C(=O)[C@@H]([C@H](O)C2CCCCC2)NC(=O)C12CCN(Cc1ccc(Oc3ccc(C(=O)O)cc3)cc1)CC2.Cl [Aplaviroc hydrochloride] |  | 0.995 | 1.01 | 1.04 | 2.23
c1ccc2ccccc2c1 [Naphthalene] |  | 1.18 | 1.14 | 1.33 | 1.64
OCC(CO)(CO)CO [Pentaerythritol] |  | 0.898 | 1.02 | 1.08 | 2.01
CCCCCCCCC(=O)O [Nonanoic acid] |  | 0.743 | 0.854 | 0.901 | 0.975
CCc1cc(C2=C(C(=O)[O-])N(c3ccccc3C(F)(F)F)S(=O)(=O)c3ccccc32)cc2c1OCO2.[K+] [Fandosentan potassium salt] |  | 1.01 | 1.1 | 0.887 | 0.331
CC(=O)CC(c1ccccc1)c1c(O)c2ccccc2oc1=O (stereo not drawn) [Warfarin] |  | 1.16 | 0.923 | 0.762 | 1.24
NCc1cccc(C2CCN(C(=O)c3ccc(C#Cc4ccccc4F)o3)CC2)c1 |  | 1.16 | 0.989 | 1.04 | 1.31
CC(C)c1cccc(C(C)C)c1 [1,3-Diisopropylbenzene] |  | 1.12 | 1.28 | 1.17 | 1.7
Nc1ccc(Nc2ccccc2)cc1 [N-Phenyl-1,4-benzenediamine] |  | 0.905 | 0.984 | 0.71 | 0.204
CO[C@@H]1COCC[C@@H]1[NH2+][C@@H]1CC[C@@](C(=O)N2CCc3ncc(C(F)(F)F)cc3C2)(C(C)C)C1.O=C([O-])CCC(=O)O |  | 0.901 | 1.1 | 0.9 | 1.08
O=[N+]([O-])c1ccc(O)cc1 [4-Nitrophenol] |  | 0.863 | 0.956 | 0.876 | 0.736
O=C1CN(N=Cc2ccc([N+](=O)[O-])o2)C(=O)N1 [Nitrofurantoin] |  | 0.891 | 1.01 | 1.69 | 0.345
CC[C@H]1CC[C@H](NCc2cc3c(cc2OC)[C@H]2C[C@H]2C(=O)N3C)[C@H](c2ccccc2)N1 |  | 0.925 | 0.69 | 0.042 | 0.0275

Structure (SMILES) | Renilla luciferase signal (concentration: 0.01 uM) | Renilla luciferase signal (concentration: 0.1 uM) | Renilla luciferase signal (concentration: 1 uM) | Renilla luciferase signal (concentration: 10 uM) | Renilla luciferase signal (concentration: 100 uM)
O=C(O)c1cc(/N=N/c2ccc(S(=O)(=O)Nc3ccccn3)cc2)ccc1O [Sulfasalazine] |  | 0.788 | 0.885 | 0.691 | 0.277
O=C(O)c1cn(C2CC2)c2cc(N3CCNCC3)c(F)cc2c1=O [Ciprofloxacin] | 1.06 | 0.893 | 1.01 | 0.9 | 0.336
CCCCOC(=O)c1ccc(O)cc1 [Butylparaben] |  | 0.848 | 0.85 | 0.756 | 0.258
CCOc1cccc(-n2cc(C(=O)N3CCN(c4cc(C(=O)[O-])c5ccccc5c4)CC3)nc2-c2ccc(C)cc2)c1.[Na+] |  | 0.869 | 0.966 | 0.903 | 0.0785
CCOC(=O)C(C)Oc1ccc(Oc2cnc3cc(Cl)ccc3n2)cc1 (stereo not given) [Quizalofop-ethyl] | 1.1 | 0.758 | 0.993 | 0.953 | 1.88
CCCCOC(=O)[C@@H](C)Oc1ccc(Oc2ccc(C(F)(F)F)cn2)cc1 [Fluazifop-P-butyl] | 1.25 | 1.18 | 1.05 | 1.22 | 0.693
CC1(C)C(=O)N(Cl)C(=O)N1Cl [1,3-Dichloro-5,5-dimethylhydantoin] |  | 0.99 | 1.06 | 1.04 | 0.988
CCCCOC(=O)C(C)Oc1ccc(Oc2ccc(C(F)(F)F)cn2)cc1 (stereo not given) [Fluazifop-butyl] | 1.02 | 0.837 | 1.04 | 0.984 | 1.81
CCOCCOCCO [2-(2-Ethoxyethoxy)ethanol] |  | 0.939 | 1.02 | 0.906 | 1.17
O=C1OC(c2ccc(O)cc2)(c2ccc(O)cc2)c2ccccc21 [Phenolphthalein] |  | 1.1 | 1.09 | 1.15 | 0.0287
O=C1CCC(N2C(=O)c3ccccc3C2=O)C(=O)N1 (stereo not drawn) [Thalidomide] |  | 0.78 | 0.818 | 0.85 | 0.675
CC(C)CCCCCCOC(=O)C1CCCCC1C(=O)OCCCCCCC(C)C (stereo not given) [Diisononyl cyclohexane-1,2-dicarboxylate] |  | 0.946 | 1.13 | 1.06 | 1.38
Cc1cc(NC(=O)C(=O)O)cc(C)c1Oc1ccc(O)c2c1CCC2 |  | 1.12 | 1.12 | 0.767 | 1.03
CCN(Cc1c(F)cccc1Cl)c1c([N+](=O)[O-])cc(C(F)(F)F)cc1[N+](=O)[O-] [Flumetralin] | 1.1 | 0.795 | 0.84 | 1 | 0.766
NC(=O)c1nc(-c2cccc(-c3cc(F)ccc3OCC(F)(F)C(F)(F)F)c2)n[n-]1.O.[K+] |  | 0.946 | 0.78 | 0.498 | 0.0369
CCCCCC(=O)O [Hexanoic acid] |  | 1.26 | 1.16 | 1.24 | 1.41
CCN(CC)C(=O)c1cc(S(=O)(=O)Cc2ccccc2)c(N2CCC(c3ccccc3)CC2)cc1N(CC)CCN(C)C.O=C(O)C(F)(F)F [HMR1171 trifluoroacetate (1:1)] |  | 0.802 | 0.767 | 0.648 | 0.249
O=C(O)Cc1cc(I)c(Oc2ccc(O)c(I)c2)c(I)c1 [Tiratricol] |  | 0.92 | 1.07 | 0.852 | 0.382
Nc1ccc(S(=O)(=O)c2ccc(N)cc2)cc1 [Dapsone] |  | 1.03 | 1.07 | 1.2 | 1.03

Structure (SMILES) | Renilla luciferase signal (concentration: 0.01 uM) | Renilla luciferase signal (concentration: 0.1 uM) | Renilla luciferase signal (concentration: 1 uM) | Renilla luciferase signal (concentration: 10 uM) | Renilla luciferase signal (concentration: 100 uM)
COc1cc(S(=O)(=O)[O-])c(C)cc1/N=N/c1c(O)ccc2cc(S(=O)(=O)[O-])ccc12.[Na+].[Na+] |  | 0.934 | 0.936 | 0.887 | 0.502
CN(Cc1cnc2nc(N)nc(N)c2n1)c1ccc(C(=O)N[C@@H](CCC(=O)O)C(=O)O)cc1 [Methotrexate] |  | 0.13 | 0.0382 | 0.0865 | 0.087
CN(C)CCCN1c2ccccc2Sc2ccc(Cl)cc21.Cl [Chlorpromazine hydrochloride] |  | 1.17 | 1.23 | 1.24 | 0.575
CN(C)CCOC(c1ccccc1)c1ccccc1.Cl [Diphenhydramine hydrochloride] |  | 0.825 | 0.842 | 0.836 | 0.491
CCOC(=O)c1ccc([C@H]2CC[C@H](NC[C@H](O)COc3ccc(O)c(NS(C)(=O)=O)c3)CC2)cc1.Cl |  | 0.973 | 0.878 | 0.753 | 0.0262
C[C@]12C[C@H](O)[C@H]3[C@@H](CCC4=CC(=O)CC[C@@]43C)[C@@H]1CC[C@@H]2C(=O)CO [Corticosterone] |  | 0.641 | 0.712 | 0.847 | 0.636
CCCOC(=O)NCCCN(C)C.Cl [Propamocarb hydrochloride] | 0.977 | 0.992 | 0.949 | 0.972 | 1.17
CN(C)[C@@H]1C(O)=C(C(N)=O)C(=O)[C@@]2(O)C(O)=C3C(=O)c4c(O)cccc4[C@@](C)(O)[C@H]3[C@H](O)[C@@H]12.Cl [Oxytetracycline hydrochloride] |  | 0.959 | 1.35 | 2.28 | 0.903
CCNc1ccccc1 [N-Ethylaniline] |  | 1.01 | 0.97 | 1.08 | 1.17
O=c1ccn(C2OC(COP(=O)(O)OP(=O)(O)OP(=O)(O)O)C(O)C2O)c(=O)[nH]1 (stereo not given) | 0.681 | 0.813 | 0.949 | 0.922 | 2.08
COc1ccc(-c2ccc(=N)n(CCCC(=O)O)n2)cc1 | 0.946 | 0.914 | 0.864 | 0.935 | 1.38
c1ccc2occc2c1 [2,3-Benzofuran] |  | 0.785 | 0.78 | 0.808 | 1.07
CC(C)CC(C=O)NC(=O)C(CC(C)C)NC(=O)C(CC(C)C)NC(=O)OCc1ccccc1 (stereo not given) | 0.694 | 0.675 | 0.0628 | 0.00775 | 0.00453
CCCCCCc1ccc(O)cc1O [4-Hexylresorcinol] |  | 0.881 | 1.04 | 0.888 | 0.0332
COc1cc(C(C)C)c2c(c1)S(=O)(=O)N(COc1cc(=O)n3cccc(OCCN4CCCCC4)c3n1)C2=O |  | 1.26 | 1.3 | 1.21 | 0.497
O=C(O)c1ccc([N+](=O)[O-])cc1 [4-Nitrobenzoic acid] |  | 1.01 | 0.971 | 1.08 | 1.33
Cn1c(=O)c2c(ncn2C)n(C)c1=O [Caffeine] | 1.18 | 0.946 | 0.966 | 0.989 | 1.67
CN(C)[C@@H]1C(O)=C(C(N)=O)C(=O)[C@@]2(O)C(O)=C3C(=O)c4c(O)cccc4[C@@](C)(O)[C@H]3[C@H](O)[C@@H]12.O.O [Oxytetracycline dihydrate] | 0.781 | 0.636 | 0.879 | 0.861 | 0.964
N=C(N)c1ccc(OCCCCCOc2ccc(C(=N)N)cc2)cc1.O=S(=O)(O)CCO.O=S(=O)(O)CCO [Pentamidine isethionate] |  | 1.02 | 2.37 | 0.453 | 0.0508
